For assay [1], the system named is XIP peptide (Xip251-270) binding. Description: small-molecule binders of XIP peptide, primary screen, biochemical, small-molecule microarray, fluorescence 635/667 nm, 0.1 µg/mL protein (AID 1182). The note with it: fluorescent protein binding, 635 nm, higher = more signal, called active from +8 up or from −8 down.
For assay [2], the system named is XIP peptide (Xip251-270). Description: small-molecule binders of XIP peptide, primary screen, biochemical, small-molecule microarray, fluorescence 635/667 nm, 0.5 µg/mL protein (AID 1183). The note with it: small-molecule microarray binding, fluorescence 635 nm; higher = more signal.
The nature of assay [3]: Plasmodium falciparum growth inhibition, primary screen, strain 3D7, DAPI fluorescence, 100 nL (AID 1184).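 Also: parasites grown inside human red blood cells in medium with human serum.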 The following applies: P. falciparum 3D7 growth, 3 d, higher = more signal.
Assay [4] addresses Homeobox protein Hox-A13 (Mus musculus) (UniProt Q62424). Description: inhibitors of HoxA13-DNA binding, primary screen, biochemical, fluorescence polarization, labeled oligonucleotide (AID 1185). The following applies: 15 min, higher = more signal, called active from +8 up or from −8 down. (In general: In fluorescence polarisation assays a small probe gives low polarisation when free and higher when bound to something large.)

The nature of assay [5]: inhibitors of hydroxyurea-induced Chk1 phosphorylation, primary screen, imaging, HeLa, phospho-Chk1 antibody, percent positive cells (AID 1186). The following applies: hydroxyurea-induced phospho-Chk1 immunofluorescence imaging, higher = more signal.
Assay [6] is described as follows: inhibitors of hydroxyurea-induced Chk1 phosphorylation, primary screen, imaging, HeLa, phospho-Chk1 nuclear intensity (AID 1187). The note with it: hydroxyurea-induced phospho-Chk1 immunofluorescence imaging, higher = more signal.

Data on 15 molecules can be found in PubChem BioAssay.

Calls of active or inactive are those of the source. Unless noted, no rule for the calls is given here.

Chain of Homeobox protein Hox-A13 (Mus musculus) (Q62424 whole entry, looked up): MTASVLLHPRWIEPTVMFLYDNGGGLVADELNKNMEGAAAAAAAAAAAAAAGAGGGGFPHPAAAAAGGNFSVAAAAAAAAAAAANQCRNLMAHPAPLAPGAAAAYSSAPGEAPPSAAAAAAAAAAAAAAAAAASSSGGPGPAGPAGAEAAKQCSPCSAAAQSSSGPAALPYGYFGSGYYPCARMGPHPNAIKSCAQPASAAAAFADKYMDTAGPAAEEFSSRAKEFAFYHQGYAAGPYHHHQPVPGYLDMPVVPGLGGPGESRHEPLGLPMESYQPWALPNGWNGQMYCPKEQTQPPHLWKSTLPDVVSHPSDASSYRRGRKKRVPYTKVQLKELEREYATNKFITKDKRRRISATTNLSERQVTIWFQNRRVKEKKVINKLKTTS

`COC(=O)[C@@]1(Cc2ccc(F)cc2)[C@H]2c3cc(C(=O)N4CCCC4)n(C)c3C[C@H]2CN1C(=O)c1ccccc1`: the composite z-score is 0.125 (inactive) in assay [1] and 0.664 in assay [2]. The z-score in assay [3] was -0.37; in assay [4], -6.1 (inactive); in assay [5] it was -0.0152 (inactive); in assay [6] it was 0.504 (inactive).

Regarding `COC(=O)c1c2oc(c1C(=O)OC)C(=O)N1CCC[C@H]1Cn1nncc1CN(Cc1ccccc1)C(=O)N[C@H](CO)CC2`, the composite z-score in assay [1] is -0.0783 (inactive); in assay [2] it was 0.59. In addition, the z-score in assay [3] was -0.414; in assay [4] it was -3.78 (inactive); in assay [5] it was 0.159 (inactive); in assay [6], 0.306 (inactive).

On to `O=C1C2C=CC(C(O)c3cccc(O)c3)N(Nc3ccccc3)C2C(=O)N1c1ccccc1` (stereo not given), for which the values for the composite z-score in assay [1] and in assay [2] were -0.234 (inactive) and 0.214, respectively. For the same molecule, the z-score is -0.267 in assay [3], -1.18 (inactive) in assay [4], 0.293 (inactive) in assay [5] and 0.126 (inactive) in assay [6].

Take `CN1C(=O)C2C(C1=O)C1C=C(CCCO)C2C(C2CC2)N1Cc1cc2c(cc1Br)OCO2` (stereo not given): the composite z-score in assay [1] is 1.34 (inactive); in assay [2], 0.891. Further, the z-score in assay [3] was -1.2; in assay [4] it was -7.89 (inactive); in assay [5], 0.498 (inactive); in assay [6], 0.27 (inactive).

As for `O=C1C[C@@](C(=O)NCc2ccccc2)(c2ccc([N+](=O)[O-])cc2)[C@@H](c2ccc(CO)cc2I)N1CC12CC3CC(CC(C3)C1)C2`, the composite z-score in assay [1] is 0.239 (inactive); in assay [2], 0.692. Besides, the z-score in assay [3] was -1.48; in assay [4], -2.19 (inactive); in assay [5], -0.114 (inactive); in assay [6], -0.147 (inactive).

As for `CC(C)(C)OC(=O)CC[C@]12N=C(c3ccc(OCCCO)cc3)O[C@H]1c1ccccc1N(Cc1ccccc1)C2=O`, the figures for the composite z-score in assay [1] and in assay [2] were -0.326 (inactive) and 0.802, respectively. The z-score in assay [3] is -2.21; in assay [4], -0.817 (inactive); in assay [5] it was -0.022 (inactive); in assay [6] it was 0.363 (inactive).

Take `COCC(=C=CC[C@H](O)c1cccc(OCCO)c1)C[C@H](O)COCc1ccccc1`: the composite z-score in assay [1] was 0.196 (inactive); in assay [2], -0.524. Moreover, the z-score in assay [3] was -1.88; in assay [4] it was -3.95 (inactive); in assay [5], -0.0978 (inactive); in assay [6], 0.443 (inactive).

Regarding `O=C1C2C=CC(C(O)C=Cc3ccc([N+](=O)[O-])cc3)N(Nc3ccccc3)C2C(=O)N1c1ccccc1` (stereo not given), the figures for the composite z-score in assay [1] and in assay [2] were -0.375 (inactive) and 0.596, respectively. The z-score is -0.054 in assay [3], -4.58 (inactive) in assay [4], -0.744 (inactive) in assay [5] and -0.913 (inactive) in assay [6].

For `CCCNC(=O)[C@@]1(C)c2ccccc2C(=O)N(Cc2ccccc2)[C@H]1c1ccc(CO)cc1`, the composite z-score in assay [1] was 0.952 (inactive); in assay [2], 0.355. Further, the z-score in assay [3] was -0.804; in assay [4], -1.91 (inactive); in assay [5], -0.558 (inactive); in assay [6], -0.579 (inactive).

In the case of `CCOC(=O)C1=C[C@@H](C(C)(C)C)N(S(=O)(=O)c2ccc(C)cc2)[C@H]1c1ccc(C)cc1`, the composite z-score in assay [1] was 0.177 (inactive); in assay [2] it was 0.325. The z-score in assay [3] was -2.07; in assay [4] it was -0.0064 (inactive); in assay [5] it was 0.0978 (inactive); in assay [6], -0.184 (inactive).

Consider `CN(C)CCCCNC(=O)[C@H]1C[C@H]2C(=O)N[C@@H](CCCC[N+](C)(C)C)C(=O)N2[C@H]1c1ccc(O)cc1`, for which the composite z-score was -0.0941 (inactive) in assay [1] and 0.674 in assay [2]. The z-score in assay [3] is -0.449; in assay [4], -3.64 (inactive); in assay [5] it was -1.31 (inactive); in assay [6] it was -0.989 (inactive).

In the case of `CC(=O)NCCCC[C@@H]1NC(=O)[C@@H]2C[C@H](C(=O)NCCCCCCN)[C@H](c3cccc(OCCO)c3)N2C1=O`, the composite z-score is 1.15 (inactive) in assay [1] and 0.635 in assay [2]. The z-score is 1.42 in assay [3], -3.35 (inactive) in assay [4], 0.391 (inactive) in assay [5] and 0.388 (inactive) in assay [6].

Turning to `COCCOC(=O)N1C(=O)[C@@]2(c3cc(C#CCC(C(=O)OC)C(=O)OC)ccc31)[C@H](c1ccc(O)cc1)N1[C@H](c3ccccc3)[C@H](c3ccccc3)OC(=O)[C@H]1[C@@H]2C(=O)NC[C@H](O)c1ccccc1`, the composite z-score in assay [1] is 0.398 (inactive); in assay [2], 0.465. The z-score was -0.474 in assay [3], -2.44 (inactive) in assay [4], 0.101 (inactive) in assay [5] and 0.524 (inactive) in assay [6].

As to `C=CCOC(=O)[C@H]1[C@@H]2C(=O)O[C@@H](c3ccccc3)[C@@H](c3ccccc3)N2[C@@H](c2ccc(OCCOC(=O)[C@H]3C[C@H]4C(=O)N[C@@H](CCCCNC(C)=O)C(=O)N4[C@H]3c3cccc(OCCO)c3)cc2)[C@]12C(=O)Nc1ccc(I)cc12`, the values for the composite z-score in assay [1] and in assay [2] were 0.996 (inactive) and 0.68, respectively. In addition, the z-score in assay [3] is -1.61; in assay [4], 2.36 (inactive); in assay [5] it was -0.138 (inactive); in assay [6] it was 0.239 (inactive).

For the molecule `CCOC(=O)C[C@H]1[C@H](OC(=O)c2cc3ccccc3oc2=O)[C@@H](NC(=O)c2ccc3ccccc3c2)c2cc(OCCCO)ccc2N1C(=O)Cc1ccc(OC)cc1`, the composite z-score in assay [1] is 0.515 (inactive); in assay [2] it was 0.335. Also, the z-score in assay [3] is -0.791; in assay [4], -2.96 (inactive); in assay [5], 0.204 (inactive); in assay [6], -0.322 (inactive).
